# Compound activity: PubChem BioAssay, several laboratories
# Rows were chosen to be rich in hits. Some 27% of all compounds tested hit in one or more screens of this group.
# CYP2C19 act – human CYP2C19 activators, primary screen, biochemical, luminescence; recombinant CYP2C19, luciferin-H EGE luminescence; active compounds read high; 0 = fully inhibited enzyme, 1 = untreated enzyme; Cytochrome P450 2C19 (Homo sapiens), P33261; 96,000 tested, under 10 active; activation factor at 5 µM;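 active = activation factor of at least 2 at 5 µM in the primary screen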;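 note: 0 = wells with 2.5 mM tranylcypromine and 1 = vehicle-only wells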
# CYP2C19 inh – blockers of cytochrome P450 2C19 activity – biochemical, luminescence, ADME assay, primary screen. hit rate 21% among 96,000. P33261. CYP2C19 Supersomes, luciferin-H EGE luminescence, 30 min. inhibition, % at 5 µM;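 active = CYP2C19 inhibition above a set limit at 5 µM in the primary screen, cut at about 50% in these data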;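 note: plate controls were negative control wells for no effect and 2.5 mM tranylcypromine positive control for full effect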
# EphB4 ephrin blk – EphB4-ephrin-B2 interaction antagonists, primary screen, biochemical, TNYL-RAW peptide probe, fluorescence polarization; Ephrin type-B receptor 4 (Homo sapiens), P54760; EphB4 LBD / TNYL-RAW-Alexa532 peptide; inhibition, % at 7 µM; hit rate 0.15% among 97,000;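 active = inhibition above the screen-wide mean inhibition plus 3 SD, cut at about 15% in these data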;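 note: 0% = DMSO wells and 100% = excess unlabeled TNYL-RAW peptide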
# CYP2C9 inh – blockers of cytochrome P450 2C9 activity – biochemical, luminescence, ADME assay, primary screen; AID 777, 2007; inhibition, % at 5 µM; P11712; hit rate 20% among 96,000; CYP2C9 Supersomes, luciferin-H conversion;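 active = blocking of liver enzyme CYP2C9 beyond about 50% at 5 µM, limit read from the data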
# Target sequence (P11712 whole entry, looked up): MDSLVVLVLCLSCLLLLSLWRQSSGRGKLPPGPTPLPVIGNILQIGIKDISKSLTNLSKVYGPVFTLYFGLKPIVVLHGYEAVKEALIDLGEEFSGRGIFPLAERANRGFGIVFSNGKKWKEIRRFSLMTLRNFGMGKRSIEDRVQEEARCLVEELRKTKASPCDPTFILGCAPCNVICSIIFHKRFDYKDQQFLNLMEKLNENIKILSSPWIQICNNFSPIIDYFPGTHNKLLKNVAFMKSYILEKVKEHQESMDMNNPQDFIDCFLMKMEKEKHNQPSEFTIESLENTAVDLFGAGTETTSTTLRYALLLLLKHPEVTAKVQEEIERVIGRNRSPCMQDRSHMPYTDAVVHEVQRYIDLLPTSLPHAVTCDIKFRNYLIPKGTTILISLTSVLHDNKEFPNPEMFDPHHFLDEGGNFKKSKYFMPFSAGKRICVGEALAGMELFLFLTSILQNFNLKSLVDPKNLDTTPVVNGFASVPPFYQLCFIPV
# CYP2C9 act – human CYP2C9 activators, primary screen, biochemical, luminescence; hit rate 1.4% among 96,000; activation factor at 5 µM; AID 1024, 2008; recombinant CYP2C9, luciferin-H conversion; active compounds read high; factor 1 = untreated enzyme, 0 = blocked;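 active = activation factor of 2 or more for CYP2C9 at a 5 µM dose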;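 note: 0 = sulfaphenazole-blocked wells and 1 = vehicle-only wells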
# * marks the source's active call; other numbers are inactive results; x = no result shown.
SMILES,CYP2C19 act,CYP2C19 inh,EphB4 ephrin blk,CYP2C9 inh,CYP2C9 act
CC(C)(C)C1CCC(=NNS(=O)(=O)c2ccc(Br)cc2)CC1 (stereo not given),x,x,-3,x,x
CCOc1ccc(C(=O)CCC(=O)O)cc1,0.7,28,-2,7,0.9
COc1ccc(CCNC(=O)c2nonc2N)cc1,x,x,5,x,x
COc1ccc(CCNC(=S)NC(=O)c2ccccc2)cc1OC,0.4,61*,0,28,0.7
O=c1[nH]nc(Cc2ccc3ccccc3n2)c2ccccc12,0.9,8,0,14,0.9
CCOC(=O)C1(CC)NC(c2ccco2)C2C(=O)N(CC)C(=O)C21 (stereo not given),1,0,-3,-19,1.2
Cc1cc(-c2nnc(-c3ccccc3)c(-c3ccccc3)n2)c(C)o1,0.8,24,-11,71*,0.3
CCOC(=O)c1c(NC(=O)CSc2nnnn2C)sc(CC)c1C,0.2,83*,x,48,0.5
Cc1ccc(S(=O)(=O)C(C#N)c2nc3ccccc3nc2N2CCCCC2)cc1 (stereo not given),0.8,17,x,7,0.9
Cc1cc(C)c(S(=O)(=O)NCC(=O)O)cc1C,1.1,-8,-1,-14,1.1
O=C(c1ccc(Cl)cc1)N1CCC(O)(CSc2ccccc2)CC1,0.5,54*,-1,40,0.6
CC(=O)c1c(C)nc(-c2ccccc2)nc1NC(=O)C(C)C,0.6,43,-5,74*,0.3
Cc1cc(=O)oc(C)c1C(=O)N1CCN(C)CC1,1.1,-13,1,-8,1.1
CCOc1cc(/C=N\NC(=O)c2ccc(C)nc2)cc([N+](=O)[O-])c1O,1.1,-6,2,15,0.9
OCCN(Cc1ccccc1)Cc1ccc(C(F)(F)F)cc1,0,95*,0,50*,0.5
CC1CCCCN1C(=O)/C(=C\c1ccccc1)c1ccccc1 (stereo not given),0.5,49,10,84*,0.2
COC(=O)c1cccc(NC(=O)CN2CCN(Cc3ccccc3)CC2)c1,0.5,51*,-6,64*,0.4
Cc1cc(C)c2nc(N3CCCC(C(=O)N4CCC(C(N)=O)CC4)C3)sc2c1 (stereo not given),1,1,1,-4,1
O=C(CSc1nnc(-c2ccc(Br)cc2)n1C1CCCCC1)N1CCCC1,x,x,1,x,x
Cn1c(=O)[nH]c(=O)c2c1nc(CN1CCOCC1)n2Cc1ccccc1,1,1,2,10,0.9
O=S(=O)(N1CCCCC1)N1CCN(c2ccc(F)cc2)CC1,0.4,58*,2,44,0.6
COc1ccc(Br)cc1C(=O)NCc1cccnc1,0.4,56*,8,-54,1.5
CCC(=O)Nc1sc(C(=O)OC)c(C)c1C(=O)OC,0.8,16,x,9,0.9
Cn1nc(C(F)(F)F)c(/C=N/OC(=O)c2ccccc2)c1Sc1ccc(Cl)cc1,0.7,34,1,89*,0.1
COC(=O)C(C)Sc1ccc2nnc(-c3ccc(F)cc3)n2n1 (stereo not given),0.9,5,0,35,0.6
SMILES,CYP2C19 act,CYP2C19 inh,EphB4 ephrin blk,CYP2C9 inh,CYP2C9 act
c1ccc(-c2nc3cnccn3c2Nc2ccc3c(c2)OCCO3)cc1,x,x,4,x,x
COc1ccc(OCC(O)CN(C2CCCCC2)C2CCCCC2)cc1 (stereo not given),1,-4,-5,13,0.9
CCCn1c(N)c(C(=O)CSc2nnc(C3CC3)n2Cc2ccccc2)c(=O)[nH]c1=O,1,0,7,59*,0.4
CCN(CC)C(=O)c1cc2c(=O)oc3ccccc3c2s1,x,x,-8,x,x
Cc1ccc(C2=NNC(=O)C(c3ccc(Cl)cc3)C2)cc1 (stereo not given),0.8,16,1,19,0.8
COc1ccc(C(C)=O)cc1CSc1nnc(C)s1,0.3,66*,-13,-2,1
CCN(CCCNC(=O)COc1cc(=O)n(C)c2ccccc12)c1ccccc1,0.8,19,8,-27,1.3
COc1ccc(C(CC(=O)O)NC(=O)c2ccco2)cc1OC (stereo not given),1,0,-4,3,1
CCOC(=O)c1ccc2c(c1)C(=O)N(C1CCCCC1)C2=O,1.1,-7,x,-5,1
COC(=O)C(NC(=O)c1ccco1)(Nc1ccc(Br)cn1)C(F)(F)F (stereo not given),0.1,94*,-4,16,0.8
CCC(=O)Nc1cc(-c2nn(C)c(=O)c3ccccc23)ccc1N1CCCCC1,0.6,37,4,81*,0.2
O=c1cc(NCc2ccco2)c2ccccc2o1,0.6,45,-7,11,0.9
CN(c1cccc(NC(=O)CCSc2ccccc2)c1)S(C)(=O)=O,0.2,78*,-7,68*,0.3
COc1ccc(-c2nnn(Cc3ccccc3F)n2)cc1,x,x,1,x,x
O=C(c1ccccc1)c1cccc(NC(=O)c2ccc(Br)o2)c1,0.4,64*,-2,95*,0.1
Cc1oc2c(CN3CCOCC3)c(O)ccc2c(=O)c1-c1ccc(Br)cc1,0.7,26,-3,54*,0.5
CCOC(=O)c1c(C)[nH]c(C(=O)COC(=O)c2oc3ccccc3c2C)c1C,1.1,-8,-3,-1,1
Cc1ccc(N(CC(=O)NC2CCCC2)C(=O)CCCC(=O)Nc2ccccn2)cc1C,0.4,56*,4,56*,0.4
Cc1c(NC(=O)C2Cc3ccccc3CN2C(=O)c2ccco2)c(=O)n(-c2ccccc2)n1C (stereo not given),1.1,-15,-1,-10,1.1
CCC(C)(C)n1nnnc1C(c1cc2ccc(OC)cc2[nH]c1=O)N1CCc2ccccc21 (stereo not given),0.5,54*,5,98*,0
CN(CCc1ccccn1)Cc1ccc(Cl)cc1,0.5,53*,1,-24,1.2
COc1ccc(S(=O)(=O)N(CC(=O)NCc2ccco2)c2ccccc2)cc1,0.4,56*,-11,42,0.6
O=C(Nc1nnc(-c2ccccc2Cl)o1)c1ccco1,0.9,10,4,93*,0.1
C/C(=N\OC(=O)c1ccc(Cl)c(Cl)c1)c1sc(C)nc1C,0.9,12,0,1,1
COc1ccc(OCc2nnc3n2N=C(c2ccc(OC)cc2)CS3)cc1,0.1,88*,-1,90*,0.1
CCn1c(SCCOc2ccc(Cl)cc2)nnc1-c1cccs1,0,96*,10,90*,0.1
CCCc1ccc(OC(=O)c2cccs2)cc1,1.1,-14,-4,-1,1
COC(=O)C1=C(C)Nc2nnnn2C1c1cc(OC)ccc1OC (stereo not given),0.7,30,1,61*,0.4
